# Measured values: PubChem BioAssay (NCATS)
# Results filed as inconclusive are left out. Values without a mark were called inactive. Calls of active or inactive are those of the source. Calls come from the whole dose curve; as a rule, active = well fitted cell-killing curve with a large enough effect; inconclusive = small, poorly fitted or top-dose-only effect; inactive = flat fitted curve, though single readings scatter.
# Assay: Cell Viability - LYMP2-023 (AID 975);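 note: cellular ATP measured by luciferase luminescence as viability proxy; nearly all actives have a fitted effect of over 55% in size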
# Settings: LYMP2-023 lymphoblastoid cell viability; series mostly up to 92.2 µM
# In short: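 Steps: seed 2500 human lymphoblastoid cells per well, incubate 5 hr at 37 C, add compound for 24 hr at 37 C, add CellTiter-Glo, hold 30 min at room temperature, read luminescence. AC50 derived by Hill modelling.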
row,Compound,outcome
1,Cc1occc(=O)c1O,inactive
2,CC1=CC(=O)CC(C)(C)C1(O)/C=C/C(C)=C\C(=O)O (centres undefined),inactive
3,COS(C)(=O)=O,inactive

# Assay: Cell Viability - LYMP2-025 (AID 976)
# Settings: LYMP2-025 lymphoblastoid cell viability; series mostly up to 92.2 µM
# In short: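 Acute cytotoxicity is scored as a concentration-dependent fall in intracellular ATP, measured by luciferase luminescence, in human lymphoblastoid LYMP2-025 cells exposed to compound for 24 hours at 37 C. AC50 values come from standard Hill fits.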
row,Compound,outcome
1,Cc1occc(=O)c1O,inactive
2,CC1=CC(=O)CC(C)(C)C1(O)/C=C/C(C)=C\C(=O)O (centres undefined),inactive
3,COS(C)(=O)=O,inactive

# Assay: Cell Viability - LYMP2-002 (AID 977);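 note: compound exposure lasted 24 h at 37 °C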
# Settings: LYMP2-002 lymphoblastoid cell viability, qHTS; series mostly up to 92.2 µM
# In short: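 Human lymphoblastoid cells (2500/well) in complete medium were preincubated 5 hr at 37 C, then exposed to compounds for 24 hr at 37 C. Intracellular ATP was read by CellTiter-Glo luminescence; AC50 came from Hill-equation concentration-response fits.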
row,Compound,outcome
1,Cc1occc(=O)c1O,inactive
2,CC1=CC(=O)CC(C)(C)C1(O)/C=C/C(C)=C\C(=O)O (centres undefined),inactive
3,COS(C)(=O)=O,inactive

# Assay: Cell Viability - LYMP2-006 (AID 978); note: nearly all actives have a fitted effect of over 60% in size
# Settings: LYMP2-006 lymphoblastoid cell viability, qHTS; series mostly up to 92.2 µM
# In short: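 In this cytotoxicity screen, the human lymphoblastoid line grew in complete medium with test compounds for 24 hr at 37 C. Cellular ATP served as the viability signal.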
row,Compound,outcome
1,Cc1occc(=O)c1O,inactive
2,CC1=CC(=O)CC(C)(C)C1(O)/C=C/C(C)=C\C(=O)O (centres undefined),inactive
3,COS(C)(=O)=O,inactive

# Assay: Cell Viability - LYMP2-007 (AID 979);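 note: cells exposed to compound for 24 h before reading; nearly all actives have a fitted effect of over 60% in size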
# Settings: LYMP2-007 lymphoblastoid cell viability; series mostly up to 92.2 µM
# In short: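 Cells are seeded at 2500 per well and rested 5 hr. Compounds are then added over a concentration series for 24 hr at 37 C. CellTiter-Glo is added for 30 min at room temperature before luminescence reading.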
row,Compound,outcome
1,Cc1occc(=O)c1O,inactive
2,CC1=CC(=O)CC(C)(C)C1(O)/C=C/C(C)=C\C(=O)O (centres undefined),inactive
3,COS(C)(=O)=O,inactive

# Assay: Cell Viability - LYMP2-008 (AID 980); note: nearly all actives have a fitted effect of over 60% in size
# Settings: LYMP2-008 lymphoblastoid cell viability, qHTS; series mostly up to 92.2 µM
# In short: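 Cells seeded at 2500/well and rested 5 hr at 37 C; compounds added over a concentration range and incubated 24 hr at 37 C; CellTiter-Glo added, 30 min at room temperature; luminescence read and AC50 fitted with Hill model.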
row,Compound,outcome
1,Cc1occc(=O)c1O,inactive
2,CC1=CC(=O)CC(C)(C)C1(O)/C=C/C(C)=C\C(=O)O (centres undefined),inactive
3,COS(C)(=O)=O,inactive

# Assay: Cell Viability - LYMP2-010 (AID 981); note: nearly all actives have a fitted effect of over 55% in size
# Settings: LYMP2-010 lymphoblastoid cell viability, qHTS; series mostly up to 92.2 µM
# In short: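 Steps: seed 2500 LYMP2-010 cells per well; incubate 5 hr at 37 C; add compound; incubate 24 hr at 37 C; add CellTiter-Glo, wait 30 min at room temperature; read luminescence. Concentration-response fitted to Hill equation for AC50.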
row,Compound,outcome
1,Cc1occc(=O)c1O,inactive
2,CC1=CC(=O)CC(C)(C)C1(O)/C=C/C(C)=C\C(=O)O (centres undefined),inactive
3,COS(C)(=O)=O,inactive

# Assay: Cell Viability - LYMP2-012 (AID 982);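 note: cellular ATP by luciferase luminescence where a drop means cytotoxicity; cells exposed to compound for one day before reading; nearly all actives have a fitted effect of over 55% in size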
# Settings: LYMP2-012 lymphoblastoid cell viability qHTS; series mostly up to 92.2 µM
row,Compound,outcome
1,Cc1occc(=O)c1O,inactive
2,CC1=CC(=O)CC(C)(C)C1(O)/C=C/C(C)=C\C(=O)O (centres undefined),inactive
3,COS(C)(=O)=O,inactive

# Assay: Cell Viability - LYMP2-014 (AID 983); note: nearly all actives have a fitted effect of over 50% in size
# Settings: LYMP2-014 lymphoblastoid cells, viability qHTS; series mostly up to 92.2 µM
# In short: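 Cells are plated at 2500/well and left 5 hr at 37 C. Compounds are added across a concentration range and incubated 24 hr at 37 C in complete medium. CellTiter-Glo is added, and luminescence is read after 30 min at room temperature.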
row,Compound,outcome
1,Cc1occc(=O)c1O,inactive
2,CC1=CC(=O)CC(C)(C)C1(O)/C=C/C(C)=C\C(=O)O (centres undefined),inactive
3,COS(C)(=O)=O,inactive

# Assay: Cell Viability - LYMP2-016 (AID 984); note: nearly all actives have a fitted effect of over 55% in size
# Settings: LYMP2-016 lymphoblastoid cell viability, qHTS; series mostly up to 92.2 µM
# In short: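 Concentration-dependent ATP depletion measured in LYMP2-016 lymphoblastoid cells, 24 h, 37 C; luciferase-based luminescent detection; Hill-equation AC50.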
row,Compound,outcome
1,Cc1occc(=O)c1O,inactive
2,CC1=CC(=O)CC(C)(C)C1(O)/C=C/C(C)=C\C(=O)O (centres undefined),inactive
3,COS(C)(=O)=O,inactive

# Assay: Cell Viability - LYMP2-018 (AID 985);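 note: compound exposure lasted 24 hr at 37 °C; nearly all actives have a fitted effect of over 50% in size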
# Settings: LYMP2-018 lymphoblastoid cells, viability (qHTS); series mostly up to 92.2 µM
# In short: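 Seed 2500 lymphoblastoid cells per well, incubate 5 hr at 37 C, add compound and incubate 24 hr at 37 C, add CellTiter-Glo, wait 30 min at room temperature, then read luminescence.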
row,Compound,outcome
1,Cc1occc(=O)c1O,inactive
2,CC1=CC(=O)CC(C)(C)C1(O)/C=C/C(C)=C\C(=O)O (centres undefined),inactive
3,COS(C)(=O)=O,inactive

# Assay: Cell Viability - LYMP2-020 (AID 986); note: nearly all actives have a fitted effect of over 55% in size
# Settings: series mostly up to 92.2 µM
# In short: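 Seed 2500 cells per well and incubate 5 hr at 37 C. Add compounds at a concentration series and incubate 24 hr at 37 C. Add CellTiter-Glo, wait 30 min at RT, read luminescence, and fit a Hill curve for AC50.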
row,Compound,outcome
1,Cc1occc(=O)c1O,inactive
2,CC1=CC(=O)CC(C)(C)C1(O)/C=C/C(C)=C\C(=O)O (centres undefined),inactive
3,COS(C)(=O)=O,inactive

# Assay: Cell Viability - LYMP2-022 (AID 987); note: nearly all actives have a fitted effect of over 55% in size
# Settings: LYMP2-022 lymphoblastoid cell viability; series mostly up to 92.2 µM
# In short: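 Cells were seeded at 2500 per well, rested 5 hr at 37 C, and treated with titrated compounds for 24 hr at 37 C. Cellular ATP was then quantified by luciferase luminescence, and AC50 values were derived from Hill-modelled concentration-response curves.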
row,Compound,outcome
1,Cc1occc(=O)c1O,inactive
2,CC1=CC(=O)CC(C)(C)C1(O)/C=C/C(C)=C\C(=O)O (centres undefined),inactive
3,COS(C)(=O)=O,inactive

# Assay: Cell Viability - LYMP2-024 (AID 988); note: nearly all actives have a fitted effect of over 60% in size
# Settings: LYMP2-024 lymphoblastoid cell viability; series mostly up to 92.2 µM
# In short: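 qHTS cytotoxicity, human lymphoblastoid line, complete medium; 24 h cpd treatment, 37 C; CellTiter-Glo ATP luminescence readout; tetraoctylammonium bromide positive control; AC50 via Hill fit.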
row,Compound,outcome
1,Cc1occc(=O)c1O,inactive
2,CC1=CC(=O)CC(C)(C)C1(O)/C=C/C(C)=C\C(=O)O (centres undefined),inactive
3,COS(C)(=O)=O,inactive

# Assay: Cell Viability - LYMP2-026 (AID 989); note: nearly all actives have a fitted effect of over 50% in size
# Settings: LYMP2-026 lymphoblastoid cell viability, qHTS; series mostly up to 92.2 µM
# In short: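 Cells are seeded at 2500 per well and held 5 hr at 37 C. Compounds are added in concentration series for 24 hr, then CellTiter-Glo reagent is applied and luminescence read.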
row,Compound,outcome
1,Cc1occc(=O)c1O,inactive
2,CC1=CC(=O)CC(C)(C)C1(O)/C=C/C(C)=C\C(=O)O (centres undefined),inactive
